Assay results as given in ChEMBL document CHEMBL4513216, “Probing the Open Global Health Chemical Diversity Library for Multistage-Active Starting Points for Next-Generation Antimalarials” (ACS Infect Dis, 2020).
In all, about 69,000 compounds went through this assay and about 8,600 (12%) showed an effect of 50% or more. For the sample, strong results were picked, then their nearest neighbours and some compounds at random.

Each compound was assayed on Plasmodium berghei (assay: Screen against P. berghei liver stage (PbLuc), transformed with Luciferase, at 10uM). Details: tested at 10 uM.
Assay type: functional, HepG2

Row | SMILES | INHIBITION [%]
1 | CN1CCC(N2CCC(C(=O)N(C)C)CC2)CC1 | 28.5
2 | Cc1cnn(CC2CCCCN2C(=O)Cc2c(C)noc2C)c1 (centres undefined) | 8.53
3 | CC(C)(C)OC(=O)N1CCC(C(=O)NCc2ccccc2)C1 (centres undefined) | -10.3
4 | O=C(CCOc1cccc(F)c1)N1CCCC(n2cccn2)C1 (centres undefined) | -18
5 | c1cncc(-c2noc(CN3CCCC(Cn4cncn4)C3)n2)c1 (centres undefined) | -52.5
6 | O=C(c1ccncc1)N1C[C@H]2CC[C@@H](C1)N(C(=O)N1CCOCC1)C2 | -20.6
7 | CC(=O)c1ccc(OCC(=O)c2cccn2C)cc1 | -175
8 | O=C(NCC1CCOCC1)[C@H]1C[C@@H]2CCN(Cc3ccccc3)C[C@H]2O1 | 32.2
9 | CN1C2(CCN(Cc3ccc(F)cc3)C2)c2ccccc2S1(=O)=O (centres undefined) | 16.9
10 | N#Cc1ccc(CNC(=O)NC2CCN(c3ncccn3)CC2)cc1 | 23.3
11 | Cn1cc(CN2CCc3c(CNC(=O)C4CC4)cncc3C2)cn1 | -17.2
12 | CCn1c(C(=O)N2CCN(CC(C)O)CC2)cc2ccccc21 (centres undefined) | 35.7
13 | Cc1noc(C)c1CN1CCc2ncnc(-c3ccoc3)c2CC1 | 68.4
14 | Cc1noc(C)c1CN1CC[C@H]2OCC[C@@]2(C(=O)N2CCOCC2)C1 | 47.4
15 | O=C(CCNS(=O)(=O)c1ccccc1)N1CCOC(c2ccccc2)C1 (centres undefined) | -74.1
16 | CN(Cc1cccnc1)C[C@@H]1OC[C@H]2CN(C(=O)C3CC3)CC[C@H]21 | 76.2
17 | c1cnc(N2CCC3(CCN(CC4CCOC4)C3)CC2)nc1 (centres undefined) | 34.7
18 | CCCn1nc2c(cc1=O)CN(Cc1nc(-c3ccoc3)no1)CC2 | 61.1
19 | COCCc1ncc(CNC2(c3ccc(Cl)cc3)CC2)cn1 | -57.4
20 | NC(=O)c1ccc(C(=O)N2CCCCC2Cn2cccn2)s1 (centres undefined) | 53.9
21 | Cc1cc(=O)n2ncnc2n1CC(O)c1cc(Cl)ccc1Cl (centres undefined) | 29.8
22 | Cc1nc(C)n(CC2CN(Cc3ccncc3)Cc3nccn3C2)n1 (centres undefined) | -15.6

Row | SMILES | INHIBITION [%]
23 | CCN(Cc1nc(-c2ccco2)no1)Cc1cccc2c1OCO2 | 55
24 | COc1cccc(OCC(=O)N(C)c2cccnc2N(C)C)c1 | 33.1
25 | Cc1cccc(C(=O)N(CC(=O)O)CC(C)C)c1 | 28.1
26 | Cn1cc(C[C@H]2[C@H](O)CCN2Cc2ccc(F)cc2)cn1 | 57.9
27 | COc1ccc(F)c(-c2nccn2CCN2CCCC2)c1 | 18.2
28 | CCc1ccc(C(=O)O)cc1S(=O)(=O)Nc1ccc(=O)n(C)c1 | 9.16
29 | CCCc1nc(CN2CCCCC2Cn2cncn2)cs1 (centres undefined) | 30.6
30 | CCN(Cc1nc(COC)no1)Cc1cc2ccc(F)cc2[nH]c1=O | 0.546
31 | CC1=Nc2c(c(=O)[nH]n2C(C)C)C(c2ccc3c(c2)n(C)c(=O)n3C)S1 (centres undefined) | -39.6
32 | CCOc1cc(CNC(=O)c2cnn(CC)c2C(F)(F)F)ccn1 | 70.4
33 | Cc1cccc(S(=O)(=O)N2CC[C@H]3[C@H]2CCN3c2ncccn2)c1 | 5.36
34 | Cc1nn(-c2ccccc2)c2nc(C(C)(C)CN3CCN(C)CC3)[nH]c12 | 8.08
35 | CCN1C[C@@H]2CN(C(=O)C3CC=CC3)C[C@@H]2C1=O | 15.7
36 | CCSc1ccc(C(=O)N2CC[C@](C)(O)[C@H](C)C2)s1 | -5.12
37 | c1cc(CN2CCOCC3(CCNCC3)C2)ccn1 | 63.7
38 | O=C([C@H]1C[C@H]2OCC[C@H]2N(Cc2ccco2)C1)N1CCCO1 | 34.6
39 | CCN1CC(C(=O)NCc2cccnc2-n2cccn2)CC1=O (centres undefined) | -10.1
40 | Cc1nnc(N2C[C@H](Oc3ccccn3)[C@H]3OCCC[C@H]32)s1 | -10.3
41 | O=C([C@@H]1C[C@@H]2CCN(Cc3ccc4c(c3)OCO4)C[C@@H]2O1)N1CCCC1 | 33.4
42 | CN(C)Cc1csc(-c2nccn2CCc2cccnc2)c1 | 59.1
43 | CSCCc1c(-c2ccccc2)ncn1CC(C)(C)N1CCCC1 | 26.7
44 | O=C(c1ccc(S(=O)(=O)NCC(F)F)cc1)N1C[C@H]2CNC[C@H]2C1 | 69.3

Row | SMILES | INHIBITION [%]
45 | COc1cccc(CCNC(=O)c2ccc(=O)n(C)c2)c1 | 24.2
46 | COc1ccc(C(=O)NCCN(C)C)c(I)c1 | -0.217
47 | Cc1ccccc1-n1ncc2c(=O)n(CCN3CCCC3)cnc21 | -16.3
48 | CN(Cc1ccccn1)C(=O)c1nc(S(C)(=O)=O)n2ccccc12 | 36.85
49 | CNC(=O)c1cn[nH]c1C1(C)CCCN(Cc2nccn2C(C)C)C1 (centres undefined) | 46
50 | Fc1ccccc1CN1C[C@@H](OCc2ccncc2)[C@H]2OCCC[C@H]21 | 23.5
51 | CCc1cc(NCCCc2nc(C)no2)nc(-c2ccncc2)n1 | 17.6
52 | Cc1cc(C)c(CCNC(=O)CN2CCCN(C(N)=O)CC2)c(C)c1 | 66.6
53 | COc1ccc(C)cc1NC(=O)CNc1ccn(CC(N)=O)n1 | -41.6
54 | COc1cc(CNCc2ccnc(N3CCCCC3)c2)cc(OC)c1 | 80.9
55 | Cc1nc(C)c(C(=O)Nc2ccc(-c3nnc(N(C)C)o3)cc2)o1 | 6.02
56 | CO[C@H]1CN(C(C)C)C[C@@H]1NC(=O)Nc1ccc(C(F)(F)F)cc1 | 40.3
57 | CC(C)c1noc(C2CCCN2S(=O)(=O)Cc2ccc(F)cc2)n1 (centres undefined) | 28.7
58 | CN1CCN(C(=O)c2nc3c(s2)CCCN3C(=O)C2CC2)CC1 | 37.9
59 | CN(C)C(=O)CN1CCOCC2(CCN(c3ncc(F)cn3)CC2)C1 | -3.26
60 | CCNc1ncc(C(=O)NCCc2csc(-c3ncccn3)n2)cn1 | 56.6
61 | Cc1cnn(CC(C)Nc2nc(C)cc(N(C)C)n2)c1 (centres undefined) | 15.6
62 | Cc1nn(C)c2cnn(Cc3ccc(C(=O)N4CCN(C)CC4)o3)c12 | 65.6
63 | CC(C)COCC1CN(C(=O)c2cscn2)Cc2ncn(C)c21 (centres undefined) | 34.9
64 | CC(C)(C)c1ncc(CNc2ccccc2Cn2cncn2)s1 | 60.6
65 | Cc1cc(-c2nccs2)nc(C2CCN(Cc3cccs3)CC2)n1 | 50.8
66 | CN1CCC2(CCN(CC3CCOCC3)CC2)C1=O | 26.5

Row | SMILES | INHIBITION [%]
67 | Cc1cnn(CC2CCN(CC(O)c3ccccc3Cl)CC2)c1 (centres undefined) | 57.2
68 | CC(=O)N1C[C@@H](c2ccsc2)[C@@H]2CN(Cc3ccccc3Cl)CC[C@@H]21 | 73.8
69 | O=c1cc2c(nn1CN1CCN(c3ccccc3)CC1)CCC2 | 16.6
70 | CS(=O)(=O)N1CCO[C@@H]2CCN(C(=O)c3cccs3)CC[C@H]21 | 31.9
71 | CN(Cc1ccccc1CNC(=O)C1CNC(=O)N1)C1CCCCC1 (centres undefined) | 57.7
72 | Cc1cnn(CCCNC(=O)NCCC(=O)Nc2ccccc2)c1 | 22.6
73 | O=C(O)c1cc2c(nc1-c1ccoc1)CCN(Cc1ccco1)CC2 | 34.6
74 | CCNC(=O)[C@@H]1C[C@H](N)CN1Cc1ccc(-c2ccccc2C#N)o1 | 47.1
75 | Cc1ccc(C(=O)N2CC[C@H]3[C@H]2CCN3CC2CCOCC2)cn1 | 57.9
76 | Cc1cc(CN2C[C@@H](N3CCN(C)CC3)[C@H]3OCCC[C@H]32)oc1C | -30
77 | O=C1c2cccnc2OC(CN2CCOCC2)CN1CC1CC1 (centres undefined) | 24.5
78 | COc1c(CNCCNC(=O)c2ccccc2F)c(C)nn1C | -7.31
79 | CN(C)C(=O)CN1CCCC(Cc2ccc(N3CCCC3)nn2)C1 (centres undefined) | 42.4
80 | CCCC(NC(=O)c1cc(C)ccc1O)c1nnn[nH]1 (centres undefined) | 34.6
81 | N#Cc1cccnc1OC1CCN(C(=O)NCc2ccccc2)CC1 | 52.6
82 | Cc1nc(CN(C)C2CCCN(Cc3noc(C4CC4)n3)C2)oc1C (centres undefined) | 40.2
83 | N#Cc1cccc(N2CCC(CO)(CCc3ccccc3)CC2)n1 | 51.7
84 | O=C(CCC(=O)Nc1nnc(C2CCCCC2)s1)NCC1CCCO1 (centres undefined) | 18.4
85 | CN1CCN(c2cccc(Cl)c2CNCCS(C)(=O)=O)CC1 | 19.9
86 | O=S1(=O)CCN(CCCc2ccc(Cl)cc2)CC1 | 15
87 | COCCN(Cc1cnn(C)c1)c1nc2c(s1)c(C)nn2C | 45.2
88 | CCc1cc(=O)n(CC(=O)N2CCCC2)c(-c2ccccc2)n1 | 4.35

Row | SMILES | INHIBITION [%]
89 | O=c1occ(CN2CCOCC2)c(O)c1CN1CCOCC1 | 3.19
90 | Cc1noc([C@@H]2C[C@@H]3CCN(c4nnc(C)s4)C[C@H]3O2)n1 | -21.1
91 | Cc1nc(CN(CCS(C)(=O)=O)C(C)C)no1 | 49.3
92 | O=C(NC1CC1)N1CCOCC2(CCN(Cc3cccs3)C2)C1 (centres undefined) | -0.371
93 | CCCn1ccnc1-c1nccn1CCN(C)C | 34.1
94 | CC(O)CN1CCc2[nH]nc(C(c3ccccc3)c3ccccc3)c2C1 (centres undefined) | -12.1
95 | CCc1nc2n(n1)CC(NCc1nnc(C(C)C)o1)CC2 (centres undefined) | 60.2
96 | Cc1ccc(CN2CCC[C@]3(C(=O)O)CN(CC4CC4)C[C@@H]3C2)s1 | -27.6
97 | N#Cc1cccnc1N1CCC(OCc2ccccc2)CC1 | 18.9
98 | O=C(Nc1cn[nH]c1)NC1CCN(c2ccccc2OC(F)F)C1 (centres undefined) | 29.8
99 | Cc1noc(C)c1-c1n[nH]c2c1CN(S(=O)(=O)c1cccnc1)CC2 | 23.3
100 | Cc1cc(N)nc(C2(C)CCCN2C(=O)c2cnccn2)n1 (centres undefined) | 17.1
101 | c1ccc(Cc2nnc(CN3CCOC(Cn4cccn4)C3)o2)cc1 (centres undefined) | 19.4
102 | CC(C)CCC(C)NC(=O)CN1C=Nc2ccccc2S1(=O)=O (centres undefined) | 12.7
103 | CC(C(=O)NCC(C)(C)c1ccc(Br)cc1)n1cncn1 (centres undefined) | 23.1
104 | Cn1cc(C2CC(=O)NC23CCN(C(=O)NC2CC2)CC3)cn1 (centres undefined) | 62.9
105 | Cc1c(C(=O)NCCC2CN(C)CCO2)n(C)c2c(C)cccc12 (centres undefined) | 33.4
106 | CNC(=O)[C@H]1C[C@@H]2CN(C(=O)c3ccoc3)C[C@@H]2N1S(C)(=O)=O | -15.2
107 | NC(=O)CN1CCC(c2cncc(-c3cccc(Cl)c3)n2)CC1 | -40.6
108 | N#Cc1ccc(CN2CCCC3(Cc4ccccc4CNC3=O)C2)cc1 (centres undefined) | 43.3
109 | N#Cc1ccccc1C(=O)Nc1cccc(CN2CCC(CO)CC2)c1 | -43.1
